Compound activity (PubChem)
This is a sample that favours compounds with a hit; in the whole collection about 4.5% have one here.
Efflux pump mplx = blocks antifungal efflux pumps in multiplex yeast assay | S. cerevisiae Candida pump triplex, Nile Red efflux | inhibition, % at 10 µM | hit rate 0.44% among 330,000;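 active means plate passing quality check with inhibition over a set limit, or well fluorescence over plate mean plus 4 SD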;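 further: Nile Red retained in pooled yeast measured as flow cytometry median fluorescence; 0% = buffer negative control and 100% = Enniatin B positive control; higher means more Nile Red kept so more efflux inhibition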
Rtt109 HAT inh = C. albicans Rtt109 histone acetyltransferase inhibition; Q5AAJ8; purified Rtt109/Vps75, ThioGlo CoA-SH fluorescence, 4 h; inhibition, % at 34.9 µM; hit rate 0.16% among 330,000;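 active means inhibition of at least 50% in every replicate; inconclusive means best replicate reaches 50% inhibition but some replicates fall short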
Target sequence (Q5AAJ8 whole entry, looked up): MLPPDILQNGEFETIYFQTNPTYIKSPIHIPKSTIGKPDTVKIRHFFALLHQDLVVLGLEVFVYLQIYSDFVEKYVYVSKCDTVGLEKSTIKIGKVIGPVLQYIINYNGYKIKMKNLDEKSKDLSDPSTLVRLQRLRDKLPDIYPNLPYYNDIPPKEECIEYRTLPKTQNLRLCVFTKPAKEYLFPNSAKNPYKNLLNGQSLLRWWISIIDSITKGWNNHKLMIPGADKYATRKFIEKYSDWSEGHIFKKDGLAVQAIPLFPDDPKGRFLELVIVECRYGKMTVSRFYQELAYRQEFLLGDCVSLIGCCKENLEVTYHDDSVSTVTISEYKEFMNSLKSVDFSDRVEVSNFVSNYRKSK
GRK2 inh = human GRK2 inhibition via aptamer displacement | P25098 | bead flow cytometry, FAM-aptamer displacement from GRK2 | inhibition of aptamer binding, % at 10 µM | hit rate 0.59% among 330,000 | AID 488847;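 active means inhibition of aptamer binding above 40%, roughly 3 SD of noise, on plates passing a quality check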;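 further: median bead fluorescence of bound FAM aptamer so fluorescent compounds give negative values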
Rce1 inhib = blocks yeast Ras-converting enzyme; Q03530; yeast membranes, quenched prenylated peptide cleavage fluorescence; calls only; hit rate 0.27% among 290,000;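 active means fall in fluorescence gain of 50% or more versus controls, with final raw signal at or below 3038400; inconclusive means same 50% fall but final raw signal above 3038400; inactive means fall in fluorescence gain under 50%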;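 further: plate controls were neutral control wells for no effect and wells lacking membranes for full effect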
ALR inh = human ALR oxidase inhibition via reduced H2O2; P55789; purified ALR, DTT oxidation, H2O2 HRP-luminol luminescence; inhibition, % (no concentration beside the values); hit rate 3.8% among 290,000;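 active means mean replicate inhibition above about 79%, with every replicate also reaching it, limit read from the data; inconclusive means only one of the two criteria met; inactive means mean below limit and not every replicate reaching it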
Target sequence (P55789 whole entry, looked up): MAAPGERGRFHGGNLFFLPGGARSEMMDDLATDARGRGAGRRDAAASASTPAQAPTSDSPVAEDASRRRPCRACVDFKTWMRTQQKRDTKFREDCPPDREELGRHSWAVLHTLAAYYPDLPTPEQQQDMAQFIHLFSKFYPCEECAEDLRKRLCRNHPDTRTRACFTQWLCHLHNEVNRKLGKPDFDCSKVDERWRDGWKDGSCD
HDAC3 inhib = blocks human histone deacetylase 3 | hit rate 0.15% among 320,000 | O15379 | inhibition, % at 8.3 µM | recombinant HDAC3, fluorogenic peptide/trypsin coupled, fluorescence | AID 2718; in the data active means inhibition above about 26%, passing the limit was not always enough; inconclusive means no clear call, values can overlap the other calls
An asterisk follows results filed as active; i = inactive; ? = inconclusive; nt = not tested or not shown; + = active, no number.

SMILES	Efflux pump mplx	Rtt109 HAT inh	GRK2 inh	Rce1 inhib	ALR inh	HDAC3 inhib
COc1cc(C)ccc1OCc1cc(C(=O)N2CCC(c3ccc(F)cc3)C2)no1 (stereo not drawn)	0	2	2	i	0	1
CN(CC(=O)NCc1ccco1)S(=O)(=O)c1ccc2c(c1)n(C)c(=O)c(=O)n2C	0	2	0	i	92*	3
COC(=O)Sc1nnc(-c2ccc(Br)cc2)o1	0	nt	2	i	98*	-17
CCN(CC)c1ccc(NC(=O)CSc2nc(C)cc(=O)[nH]2)cc1	1	0	0	i	99*	3
O=C(COC(=O)c1cccc(Br)c1)NCC1CCCO1 (stereo not drawn)	0	1	0	nt	1	-7
COc1cc(/C=C/C(=O)OC2CC3CCC2(C)C3(C)C)ccc1O (stereo not drawn)	1	11	0	i	?	7
O=C(CN1CCOc2ccccc21)NCc1ccc(Cl)cc1	1	4	1	i	99*	-1
Cc1ccc(C)c(N2CCN(CCCNC(=O)CCC(=O)N3CCOc4ccc(Cl)cc43)CC2)c1	0	nt	0	i	17	-3
CCN(CC(=O)Nc1cc(Cl)ccc1C)C(=O)c1nc2nc(C)cc(C)n2n1	0	-3	0	nt	2	1
Cc1ccc(CNCC(=O)Nc2ccc(N3CCOCC3)cc2)cc1	0	4	2	i	99*	3
Nc1ccccc1-c1ccc([N+](=O)[O-])cc1	nt	1	nt	nt	nt	nt
C/C(=N\NC(=O)CSc1nc2ccccc2o1)c1cccc(O)c1	0	0	1	i	nt	-3
Cn1cc(SCC(=O)Nc2ccc3c(c2)OCCO3)c2ccccc21	0	-6	0	i	99*	10
CC(=O)c1ccc(NC(=O)COC(=O)CCC2CCCC2)cc1	0	5	0	nt	-1	8
CC1(C)C(=O)C2(CCCCC2)C(=O)OC1c1cccc([N+](=O)[O-])c1 (stereo not drawn)	0	nt	1	nt	-3	-5
Cc1ccc(NC(=S)NNC(=O)c2c(Cl)c(C)nn2C)cc1	0	4	2	i	87*	14
COc1cc(/C=N/NC(=O)c2cccc(NC(=O)c3ccccc3)c2)ccc1O	0	1	1	i	98*	8
COc1ccc(N2CCN(CCCNC(=O)CCC(=O)N3CCOc4ccc(Cl)cc43)CC2)cc1	0	-3	0	i	99*	2
Cc1oc(-c2ccc(Cl)cc2)nc1CS(=O)CC(=O)NCCCN1CCOCC1 (stereo not drawn)	1	3	0	i	99*	-1
COc1ccc(/C=N/N2CCN(C)CC2)cc1O	0	-16	2	i	99*	-4
Cc1ccccc1/C=N\NC(=O)c1ccc(Cn2cccn2)o1	0	-4	0	i	-6	-6
O=C1NC[C@H](CC2CCCCC2)N(CCc2cccc(F)c2)C1=O	0	-5	0	i	0	-10
Cc1ccsc1/C=N/Nc1ccc(C(=O)O)cc1	-1	-6	2	i	nt	2
CCOc1cc(/C=C2\SC(=S)N(NS(=O)(=O)c3ccc(C)cc3)C2=O)ccc1O	0	2	0	i	99*	3
O=C(Nc1ccc(N2CCOCC2)cc1N1CCOCC1)c1cccs1	0	-5	11	i	78*	0
SMILES	Efflux pump mplx	Rtt109 HAT inh	GRK2 inh	Rce1 inhib	ALR inh	HDAC3 inhib
O=C(Nc1ccccc1)c1nnsc1S(=O)c1ccc(Cl)cc1 (stereo not drawn)	0	4	0	i	98*	6
CN(C)c1ccc(N/C=C/C(=O)C(C)(C)C)cc1	0	14	4	i	99*	1
COc1cc(/C=N/NC(=O)c2ccc(Cl)c(S(N)(=O)=O)c2)ccc1OCC(N)=O	0	nt	1	i	-15	8
Cc1nc([N+](=O)[O-])c(Br)n1CC(=O)c1ccc(Cl)cc1	0	2	1	i	97*	1
Cc1cccc(N(C)C(=O)CCS(=O)(=O)c2cccc3nonc23)c1	0	-2	4	i	-2	3
C/C(=N\O)C(C)(C)Nc1ccccc1F	0	-7	1	i	-5	-7
O=C(O)c1cc(NCc2ccc3c(c2)OCO3)ccc1N1CCOCC1	0	-4	5	i	79*	-1
COc1ccccc1C(CNC(=O)c1ccc(C)c(S(=O)(=O)N2CCCCC2)c1)N1CCCC1 (stereo not drawn)	nt	1	nt	nt	nt	nt
NC(=O)[C@H]1CC2(CC(c3cccc(NC(=O)[C@H]4CCC(=O)N4)c3)=NO2)CN1C(=O)c1cc([N+](=O)[O-])cc([N+](=O)[O-])c1 (stereo partly drawn)	0	8	3	i	nt	39*
Cc1cccc(NC(=O)c2cccc(N3C(=O)C4C5C=CC(C6CC56)C4C3=O)c2)c1 (stereo not drawn)	0	5	1	nt	89*	-3
COc1cc(C(=O)N/N=C/c2ccc3c(c2)c2ccccc2n3C)ccc1O	0	-12	1	i	100*	-2
COc1ccc(CCNc2oc(-c3ccco3)nc2C#N)cc1	0	3	2	i	25	nt
O=c1cc(-c2ccccc2)oc2cc(O)c(O)c(O)c12	0	8	1	nt	nt	nt
Cc1cccc(NC(=O)C(=O)NCC2CCCO2)c1 (stereo not drawn)	0	-1	1	i	nt	1
OCC1(CO)CCCC(CO)(CO)C1O	nt	-4	nt	nt	nt	nt
COc1ccc(OC)c(NC(=O)CSc2nn3c(=O)c(C)nnc3s2)c1	0	-22	0	i	86*	nt
COc1ccccc1N1CCN(C(=O)C2CCCN(S(=O)(=O)c3ccc4c(c3)oc(=O)n4C)C2)CC1 (stereo not drawn)	0	2	0	i	19	4
COCc1cc(C)nc(N/N=C/c2ccc(-c3cc(C(=O)O)ccc3Cl)o2)c1C#N	0	nt	2	i	18	6
O=Cc1[nH]c2ccccc2c1N(C(=O)CCl)c1ccc([N+](=O)[O-])cc1	0	-2	3	i	99*	1
CCOCCCNC(=O)C(NC(=O)c1ccccc1O)c1ccc(C)cc1 (stereo not drawn)	0	26	0	i	10	-12
NCCCCCc1nnc(SCc2ccc(Cl)cc2Cl)o1	0	nt	0	i	99*	13
O=C(N/N=C\c1cccc(Cl)c1)c1ccc(Cn2cccn2)o1	0	2	0	i	88*	9
Cc1ccc(NC(=O)CSc2nnc3n2CCCCC3)cc1	0	22	2	i	nt	-2
COc1cccc(NCc2cc(=O)oc3cc(C)c(C(C)C)cc23)c1	0	13	0	i	-11	3
